A selection: hits, their analogues and other compounds. The true share with any hit is near 8%.
KB-3-1 tox: kills parental KB-3-1 adenocarcinoma cells; AID 1347075; KB-3-1 viability, CellTiter-Glo ATP luminescence, 72 h; Potency, µM (series often up to 46.1 µM), actives largely listed as cytotoxic; hit rate 1.4% among 400,000; further: on the % scale 0 is the no-effect control and ±100 the full control effect; nearly all actives have a fitted effect of over 60% in size
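KB-3-1 cells, DMEM (no phenol red) + 10% FBS; compound by pin transfer, 72 h, 37 °C. Readout: CellTiter-Glo luminescence after 10 min. Data normalized, curve-fitted.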
HT1080NT lethal: kills 2HG-producing HT-1080-NT fibrosarcoma cells | HT-1080-NT fibrosarcoma viability, CellTiter-Glo ATP luminescence, 48 h | Potency, µM (top dose mostly 46.1 µM), for inactives: top-dose activity, negative = less viability, actives largely listed as cytotoxic | hit rate 1.6% among 360,000 | AID 686970;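 further: NT is the 2HG producing partner of a matched IDH1 knockdown line; 0% = DMSO-treated cells and -100% = media-only wells without cells; nearly all actives have a fitted effect of over 55% in size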
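750 cells/well, RPMI + 5% FBS; 2 h settle, compound pin-transfer, 48 h at 37 degrees C. CellTiter-Glo 10 min RT, luminescence. Normalized to DMSO and media-only wells.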
MCF10A rerep: induces DNA re-replication in MCF 10a normal breast cells. Potency, µM (highest dose often 46.1 µM), for the others: at the top dose activity, positive = re-replication, usual class: activators. MCF 10A DNA re-replication, Hoechst nuclear intensity, 48 h. hit rate 2.9% among 350,000; further: % of control where 0% means no effect; nearly all actives have a fitted effect of over 50% in size
HT1080 IDH1KD tx: HT-1080 IDH1 knockdown cell toxicity (counter line); Potency, µM (doses to about 46.1 µM), without a hit: at the highest dose activity, negative = toxicity, hits mostly cytotoxic; hit rate 2% among 360,000; HT-1080 IDH1 knockdown viability, ATP luminescence, 48 h;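 further: 0% = DMSO wells and -100% = cell-free medium wells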
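CellTiter-Glo luminescence after 48 h compound exposure at 37 degrees C of IDH1-knockdown HT-1080 cells in 5% FBS RPMI. %Activity scaled between DMSO wells and cell-free media wells, with curves fitted and assigned curve classes.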
SW480 rerep: inducers of DNA re-replication in SW480 colon cancer cells | SW480 DNA re-replication, Hoechst DNA content imaging, 48 h | Potency, µM (doses to about 46.1 µM), without a hit: at the highest dose re-replication activation, most hits filed as activators | hit rate 1.8% among 340,000 | AID 624297; further: % of control where 0% means no effect; nearly all actives have a fitted effect of over 55% in size
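SW480 cells exposed to compounds for 48 hr at 37 C, 5% CO2, then Hoechst-stained 40 min. Nuclear DNA content imaged by fluorescence scanning (405 nm excitation, 500-530 nm emission); re-replication scored as increased high-intensity nuclei.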
KB-V1 MDR tox: kills drug-selected multidrug resistant KB-V1 cells. KB-V1 MDR cells viability, CellTiter-Glo, 72 h. Potency, µM (top dose mostly 46.1 µM), hits mostly cytotoxic. hit rate 3.4% among 400,000. AID 1347076; further: on the % scale 0 is the no-effect control and ±100 the full control effect; nearly all actives have a fitted effect of over 60% in size
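Drug-selected KB-V1 cells, grown in DMEM lacking phenol red with 10% FBS, receive compound titrations; after three days at 37 degrees C, surviving cell ATP is quantified by CellTiter-Glo luminescence and responses normalized and curve-fitted.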
An asterisk follows results filed as active; i = inactive; u = inconclusive; x = no result given; [ ] = dose if it differs, or a comment. The call rests on the fitted dose curve; in most records, active means well fitted curve in the direction sought with a large enough effect; inconclusive means small, poorly fitted or top-dose-only effect, or another doubt; inactive means no such curve, though single readings can be large; an effect the other way counts as inactive or inconclusive. Potency means the concentration at half of the fitted maximal effect.

SMILES | KB-3-1 tox | HT1080NT lethal | MCF10A rerep | HT1080 IDH1KD tx | SW480 rerep | KB-V1 MDR tox
COc1ccc(N(CC(=O)Nc2cc(C)on2)S(=O)(=O)c2ccc(Cl)cc2)cc1 | i | -7% | 1% | -29% | 1% | i
COc1ccc(N2CCN(Cc3nc4c(c(=O)n(C)c(=O)n4C)n3CCc3ccccc3)CC2)cc1 | i | 13% | -8% | -1% | -1% | i
CCOC(=O)C1=C(c2ccccc2)NC(=S)NC1c1cc([N+](=O)[O-])ccc1OC (configuration not stated) | i | -5% | -2% | -4% | 17% | i
CC(C)SC1=NC(C)(C)C=C(/C=C/c2ccc(Cl)cc2Cl)N1 | u | u | 8.2µM* | u | u | i
Cc1ccc2nc(N(CCCN(C)C)C(=O)c3ccc(S(=O)(=O)N4CCCCCC4)cc3)sc2c1 | u | u | 0% | 18µM* | u | i
O=C(O)CC/C(=N/Nc1ccc([N+](=O)[O-])cc1)C(=O)O | i | 1.6µM* | 1% | 5.8µM* | 8% | i
CCOc1ccc(C(=O)OCC(=O)N2CCOCC2)cc1OCC | i | -1% | -4% | 1% | -29% | i
Cn1nnnc1Sc1ncnc2scc(-c3ccsc3)c12 | u | x | 16µM* | x | u | i
S=C1NCCN1CC1CCN(CCC23CC4CC(CC(C4)C2)C3)CC1 | i | -2% | u | -2% | 12% | i
CC(=O)c1ccc(NC(=O)C2CCCN(c3ncnc4c3nc3n4CCCCC3)C2)cc1 (configuration not stated) | i | 2% | 14% | 8% | -10% | i
CCOC(=O)C1=C(C)NC(=O)NC1C (configuration not stated) | i | 8% | -2% | u | 0% | i
CCC(=O)N1CCN(c2ccc(OC)cc2[N+](=O)[O-])CC1 | i | 4%[9.24 µM] | 0% | -19% | -3% | i
Nc1ccc(N2CCN(c3ccccc3)CC2)c(F)c1 | i | 16% | 2% | 0% | -2% | i
CC(C)C(Cl)=NOC(=O)Nc1ccc(S(N)(=O)=O)cc1 | i | -1% | 2.9µM* | u | u | i
Cc1cc(C)cc(-n2cccc2/C=C2/C(=N)N3C(=NC2=O)SN=C3S(C)(=O)=O)c1 | u | 18µM* | u | -17% | -50% | i
Cc1ccc(S(=O)(=O)N2CCN(Cc3cccnc3)CC2)cc1 | i | 7% | u | 9% | -6% | i
O=C1C(Cl)=C(NCC2CCCO2)C(=O)N1c1ccccc1 (configuration not stated) | i | -3% | 0% | -6% | -2% | i
N#Cc1nc(/C=C/c2ccccc2)oc1NCCCN1CCOCC1 | i | -8% | 23µM* | -7% | u | u
c1ccc(-c2csc3ncnc(Sc4nnnn4-c4ccccc4)c23)cc1 | u | x | x | x | x | i
COc1ccc(CNC(=O)c2sc(=O)n(Cc3ccc(C)cc3)c2C)cc1 | i | 5% | x | -2% | x | 21µM*
O=C(/C=C/c1ccccc1)c1ccc2c3c(cccc13)CC2 | u | u | 18µM* | u | 9% | u
COc1ccc(O)c(C(=O)CC(=O)c2ccncc2)c1 | i | 16% | -8% | -1% | -19% | 9.2µM*

Compound activity as filed in PubChem BioAssay.
